# CD40 NFkB inh – inhibitors of CD40-induced NF-kB signaling, primary screen, BL2 cells, luciferase reporter, single point. CD40L-induced, 4 h. 0.94% of 83,000 active. AID 1053188, 2014. inhibition, % at 10 µM;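 active = mean inhibition of at least 50% with a set share of replicates also reaching that level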;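 note: 0% = neutral control wells and 100% = IKK inhibitor VII at 50 µM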
# Starred values were filed as active, the others as inactive; [ ] = remark or other dose. Only a selection was taken, and hits are over-represented in it overall.
SMILES,CD40 NFkB inh
C[C@@H]1CN([C@H](C)CO)C(=O)c2ccccc2-c2ccccc2CO[C@@H]1CN(C)Cc1ccccc1,11
COc1ccc(CN(C)C[C@H]2Oc3ccc(NS(=O)(=O)c4ccc(Cl)cc4)cc3CC(=O)N([C@@H](C)CO)C[C@@H]2C)cc1,13
CC(=O)c1cccc(NC(=O)/C=C/c2ccc(S(=O)(=O)N3CCOCC3)cc2)c1,8
S=C(Nc1ccccc1Oc1ccccc1)NC1CCCC1,9
O=C(N1CCN(CCO)CC1)N1c2ccccc2CCc2ccccc21,3
COc1ccccc1S(=O)(=O)N1C[C@@H]2N[C@H](C1)C2c1ccc(-c2cccc(F)c2)cc1 (stereo partly drawn),3[25 µM]
NS(=O)(=O)c1ccc(Sc2nc3ccccc3s2)c([N+](=O)[O-])c1,81*
COc1cccc(S(=O)(=O)N2CC[C@@H]3[C@@H](CO)Nc4ccc(-c5ccc(C#N)cc5)cc4[C@@H]32)c1,35[25 µM]
CCOC(=O)C1=C(C)NC(C)=C(C(=O)OC)C1c1cccc([N+](=O)[O-])c1 (stereo not drawn),-28
Cc1cc(N2CCN(C)CC2)ccc1NC(=O)c1ccc(-c2ccc(Cl)cc2)o1,64*
COc1cccc(S(=O)(=O)N[C@@H]2CC[C@H](CC(=O)NC3Cc4ccccc4C3)O[C@@H]2CO)c1,-3[25 µM]
c1ccc2nc(-c3nc4ccccc4o3)ccc2c1,82*
O=C(Nc1ncccc1O)c1cc2ccccc2o1,-9
C[C@H]1CN([C@@H](C)CO)C(=O)c2c(c3ccccc3n2C)-c2ccccc2CO[C@H]1CN(C)C(=O)Nc1cccc(C(F)(F)F)c1,55*[25 µM]
CN1CCN(C(=O)C[C@@H]2C[C@H]3c4cc(NC(=O)C5CCC5)ccc4O[C@H]3[C@H](CO)O2)CC1,6[25 µM]
CCc1cnc(N2[C@H](C#N)[C@H](c3ccc(C#CCC4CCCC4)cc3)[C@@H]2CO)s1,56*[25 µM]
CCCNC(=O)N1[C@H](C#N)[C@@H](c2ccc(-c3ccccc3F)cc2)[C@H]1CO,9[25 µM]
C=C1CC(COc2cc(=O)oc3ccccc23)(c2ccccc2)OC1=O (stereo not drawn),31
CN1C(=O)c2cc(NC(=O)c3cnccn3)ccc2OC[C@H]2O[C@@H](CC(=O)NCC3CC3)CC[C@H]21,8
N#CC(Cc1ccc(O)cc1)c1ccc(O)cc1 (stereo not drawn),12[25 µM]
CCCCC[C@H](O)/C=C/[C@@H]1[C@@H](C/C=C\CCCC(=O)O)[C@H]2CO[C@@H]1C2,15
O=C(NC1CCCCC1)N1CC(=O)N2[C@H](CO)[C@@H](c3ccc(-c4cccnc4)cc3)[C@H]2C1,-4
O=C(Nc1ccc(F)cc1)N1C[C@@H]2N[C@H](C1)C2c1ccc(/C=C/c2ccccc2)cc1 (stereo partly drawn),25[25 µM]
OCCOCCN1CCN(C(c2ccccc2)c2ccc(Cl)cc2)CC1 (stereo not drawn),16
O=C(c1cccnc1)N1C[C@@H]2[C@H](c3ccccc31)[C@H](CO)N2C(=O)Nc1cccc(F)c1,0[25 µM]
SMILES,CD40 NFkB inh
Nc1ccc(-c2cccc3c(=O)cc(N4CCOCC4)oc23)cc1,58*[25 µM]
COc1ccc(-c2ccc(C(=O)C3CC3)cc2)cc1,-51
CCOc1ccccc1NC(=O)c1cccc(NC(=O)c2cccnc2)c1,4
CCN1C(=O)C(CC(=O)Nc2ccc(F)cc2)N(Cc2ccc3c(c2)OCO3)C1=S (stereo not drawn),-8
CN1C(=O)c2cc(NC(=O)c3cnccn3)ccc2OC[C@@H]2O[C@H](CC(=O)N[C@H]3CCN(Cc4ccccc4)C3)CC[C@@H]21,6[25 µM]
C[n+]1c(-c2ccccc2)cc2c(=Cc3ccc([N+](=O)[O-])cc3)c3ccccc3n21,110*
COC(=O)c1ccccc1NC1=C/C(=N\S(=O)(=O)c2cccs2)c2ccccc2C1=O,33*
c1ccc2sc(N3CCOCC3)nc2c1,-29
CCOC(=O)c1cn2nc(N3CCCCC3)ccc2n1,66*
Cc1ccccc1OCC(=O)Nc1ccc2c(c1)Cc1ccccc1-2,7
O=C(C[C@H]1C[C@H]2c3cc(NS(=O)(=O)c4ccccc4)ccc3O[C@H]2[C@@H](CO)O1)N1CCOCC1,-7[25 µM]
COCC(=O)N1[C@@H](CO)[C@@H]2c3ccccc3N(C(=O)Nc3ccccc3Cl)C[C@@H]21,-13[25 µM]
CN1c2ccc(Br)cc2[C@@H]2[C@@H](CCN2C(=O)Cc2ccccc2)[C@H]1CO,7[25 µM]
Cc1ccccc1S(=O)(=O)N1[C@@H](C#N)[C@H](c2ccc(C#CC3CCCC3)cc2)[C@@H]1CO,-5
O=C(C[C@@H]1C[C@H]2c3cc(NC(=O)c4cccnc4)ccc3O[C@H]2[C@@H](CO)O1)NCc1cc(F)ccc1F,-16[25 µM]
C=C1C(=O)OC2C=C(CO)CCC=C(CO)CC(OC(=O)C(C)C)C12 (stereo not drawn),87*
CCOC(=O)C1CCN(C(=O)c2cccnc2)CC1,6
Cc1ccccc1S(=O)(=O)N1[C@H](C#N)[C@H](c2ccc(C#CC3CCCCC3)cc2)[C@H]1CO,48*
Cc1cc(C)c2c(N)c(C(=O)NN)sc2n1,-14
CCCCCCN1Cc2ccccc2C1,-16
C[C@@H]1CN([C@H](C)CO)C(=O)c2ccccc2-c2ccccc2CO[C@@H]1CN(C)C(=O)c1cc(Cl)cc(Cl)c1,66*[25 µM]
CN1[C@@H]2c3ccc(/C=C/c4ccccc4)c(=O)n3C[C@@H]2[C@@H](CO)[C@@H]1C(=O)N1CCCCC1,-21[25 µM]
COc1ccccc1CN(C)C[C@@H]1OCc2ccccc2-c2ccccc2C(=O)N([C@@H](C)CO)C[C@@H]1C,-13[25 µM]
N#C[C@@H]1N[C@H](CO)[C@@H]1c1ccc(C#CC2CCCC2)cc1,-10
O=C(CCN1CCCCC1)c1ccc2c(c1)OCCO2,0
SMILES,CD40 NFkB inh
C[C@@H]1CN([C@H](C)CO)C(=O)c2ccccc2-c2ccccc2CO[C@@H]1CN(C)Cc1ccc(C(=O)O)cc1,-8
CCn1c2ccccc2c2cc(/C=C(/C#N)C(N)=S)ccc21,-5
CC(=O)N1[C@@H]2c3ccc(-c4ccncc4)c(=O)n3C[C@@H]2[C@@H](CO)[C@@H]1C(=O)NCc1ccccc1Cl,-30[25 µM]
CO[C@@H]1CN(C)C(=O)c2ccc(NC(=O)C3CCCCC3)cc2OC[C@@H](C)N(Cc2cccnc2)C[C@H]1C,7
Cc1ccc(-c2cnc3c(c2)C(=O)N([C@H](C)CO)C[C@H](C)[C@H](CN(C)C(=O)CN(C)C)O3)cc1,-6[25 µM]
CCS(=O)(=O)NCC[C@H]1CC[C@H](NS(=O)(=O)c2ccccc2C)[C@H](CO)O1,-10[25 µM]
CC(=O)O[C@@H]1c2c(ccc3ccc(=O)oc23)OC(C)(C)[C@@H]1OC(=O)CC(C)C,13[25 µM]
COc1ccc(NC(=O)N2C[C@@H]3[C@H](c4ccccc42)[C@@H](CO)N3C(=O)C2CC2)cc1,-1[25 µM]
Cc1noc(C)c1S(=O)(=O)N(C)C[C@H]1OCc2ccccc2-c2c(n(C)c3ccccc23)C(=O)N([C@@H](C)CO)C[C@@H]1C,32[25 µM]
CCc1ccc(C(=O)COC(=O)CNC(=O)C2CCCCC2)cc1,66*
COc1cccc(-c2ccc(C3[C@@H]4CN(S(=O)(=O)c5ccccc5)C[C@H]3N4)cc2)c1 (stereo partly drawn),24
CCCc1cn(CC[C@H]2CC[C@H](NC(=O)C3CCCC3)[C@@H](CO)O2)nn1,-10
C[C@@H]1CN([C@@H](C)CO)C(=O)Cc2cc(NC(=O)Nc3ccc(C(F)(F)F)cc3)ccc2O[C@H]1CN(C)Cc1ccc2c(c1)OCO2,5

# Bioassay records from PubChem BioAssay.
